# Results: publication PMC13083723 (Patterns, 2026)
# Out of some 5,400 compounds screened, about 190 (3.5%) showed an effect of 50% or more. The entries come from a sample that favours strong results as a whole.
# Test system: Vero-E6
# Assay: primary screen, phospholipidosis by LipidTOX staining; higher = more effect of the substance
# Conditions: 10 µM
# Summary of the method: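 Single-concentration screen at 10 μM, with DMSO 0.1 v/v % and amiodarone 10 μM as controls. Read-out is LipidTOX Red phospholipid staining, which tolerates aldehyde fixation, in Vero-E6 cells.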
row,Compound,result_ITMP [%]
1,CNCc1ccc(C)c(NC(=O)c2ccc(Nc3nc(-c4ccccc4)c4ccccc4n3)cc2)c1,67.4
2,NCCC(O)(P(=O)([O-])O)P(=O)([O-])O,-8.19
3,COc1cc2ncc(-c3ccccc3)nc2cc1OC,-10.1
4,OC(CNc1ccccc1)Cn1c2ccc(Br)cc2c2cc(Br)ccc21 (stereo not drawn),-2.55
5,COc1ccc(CCNCC(O)COc2cccc(C)c2)cc1OC (stereo not drawn),34.1
6,C/C=C1/[C@H]2C=C(C)C[C@]1(N)c1ccc(=O)[nH]c1C2,-2.16
7,Clc1ccccc1CN1CCc2sccc2C1,5.84
8,CO/N=C(/C(=O)N[C@@H]1C(=O)N2C(C(=O)[O-])=C(CSc3nc(=O)c([O-])nn3C)CS[C@H]12)c1csc(N)n1,-8.18
9,CCCn1c(=O)c2nc(C3CCCC3)[nH]c2n(CCC)c1=O,9.14
10,Clc1ccc(N2CCN(Cc3c[nH]c4ncccc34)CC2)cc1,1.68
11,Cc1ccc(C(=O)Nc2ccc(CN3CCN(C)CC3)c(C(F)(F)F)c2)cc1C#Cc1cnc2[nH]ncc2c1,6.57
12,O=C([O-])[C@H](O)[C@@H](O)[C@H](O)[C@H](O)C(O)CO (stereo partly drawn),-2.51
13,C[C@@H]1CC[C@H]2C(C)(C)[C@H]3C[C@@]12CC[C@@]3(C)O,4.78
14,COc1ccccc1N1CCN(CCCCNC(=O)c2ccc3ccccc3c2)CC1,34.4
15,CC1(C)[C@@H]2C[C@@H](O)[C@@](C)(O)[C@H]1C2,-10.7
16,CN(C)CCCOc1nn(Cc2ccccc2)c2ccccc12,51.2
17,Cc1nc(Nc2cnn(C3CCNCC3)c2)nc2c1N(C)C(=O)c1cc3ccccc3cc1N2C,103
18,C[C@@]1(CO)[C@H](O)CC[C@@]2(C)[C@H]1CC[C@H]1C[C@@H]3C[C@@]12CC[C@]3(O)CO,0.12
19,CCN[C@@H](C)Cc1cccc(C(F)(F)F)c1,3.76
20,COCCOc1ccc2c(c1)ncn2-c1ccc2cccc(N3CCC(N)CC3)c2n1,62.5
21,C/C(=C\CNc1ncnc2nc[nH]c12)CO,-1.84
22,CCc1cccc(CC)c1NC(=O)c1nn(C)c2c1CCc1cnc(Nc3ccc(C(=O)NC4CCN(C)CC4)cc3OC(F)(F)F)nc1-2,7.96
23,Nc1ccc(S(=O)(=O)[O-])cc1,-6.57
24,Fc1cc(-c2cccc3ncc(-c4cnn(C5CCNCC5)c4)nc23)cc(F)c1CN1CCOCC1,73.3
25,COc1cc2c(cc1F)C(c1ccccc1Cl)=NC1=C(C)NNC1=N2,-1.52
26,C=C1/C(=C\C=C2/CCC[C@]3(C)[C@@H]([C@H](C)/C=C/[C@H](C)C(C)(C)O)CC[C@@H]23)C[C@@H](O)C[C@@H]1O,-2.3
27,CN1CCN(c2cc(-c3ccccc3)nc(N)n2)CC1,5.46

row,Compound,result_ITMP [%]
1,CC1(C)CCC[C@]2(C)[C@H]3CC(=O)O[C@]3(C)CC[C@@H]12,1.48
2,O=C(O)c1cc(O)c2ccccc2n1,3.47
3,CCOC(=O)Nc1ccc2c(c1)N(C(=O)CCN(CC)CC)c1ccccc1S2,12
4,COc1ccc(Cc2nc(=O)c3c(C)nc([C@@H](CCCc4ccccc4)[C@@H](C)O)n3[nH]2)cc1OC,0.34
5,CN1CCN(c2ccc(C(=O)Nc3n[nH]c4ccc(Cc5cc(F)cc(F)c5)cc34)c(NC3CCOCC3)c2)CC1,96.5
6,Cn1cnc2c(NCc3ccccc3)nc(NCCO)nc21,-1.91
7,O=C([O-])C1=C(CSc2nnnn2CS(=O)(=O)[O-])CS[C@@H]2[C@H](NC(=O)[C@H](O)c3ccccc3)C(=O)N12,0.51
8,CN1C[C@@H]2CN(c3ccc(-c4ccccc4)nn3)C[C@@H]2C1,-1.43
9,Cc1cnc(Nc2ccc(OCCN3CCCC3)cc2)nc1Nc1cccc(S(=O)(=O)NC(C)(C)C)c1,122
10,CN1C2C=C(c3sccc3Br)CC1CC2 (stereo not drawn),6.82
11,C=CC(=O)Nc1cccc(Oc2nc(Nc3ccc(N4CCN(C)CC4)cc3)ncc2Cl)c1,70.5
12,COc1cc(/C=C/C(=O)[O-])ccc1O,-1.05
13,Nc1ncnc2c1ncn2C1O[C@H](COP(=O)(O)OP(=O)([O-])OP(=O)([O-])O)[C@@H](O)[C@H]1O (stereo partly drawn),6.44
14,CCCC(=O)Nc1ncnc2c1ncn2C1O[C@@H]2COP(=O)([O-])O[C@H]2[C@H]1OC(=O)CCC (stereo partly drawn),-5.79
15,CCN1C(=O)CN=C2NC=C(c3ccc(-c4nnc[nH]4)nc3C)N=C21,-2.57
16,CCN(CC)CCOC(=O)C(c1ccccc1)C1CCCCC1 (stereo not drawn),52
17,CCCCCC(O)CCCC(=O)[O-] (stereo not drawn),-2.69
18,C#C[C@]1(OC(C)=O)CCC2C3CCC4=C/C(=N/O)CCC4C3CC[C@@]21CC (stereo partly drawn),1.9
19,CC(C)(C)CCN1C[C@@H]2[C@@H](CNC(=O)c3cc(Cl)cc(Cl)c3)[C@@H]2C1,20.6
20,Cc1[nH]c(/C=C2\C(=O)Nc3ccc(S(=O)(=O)N(C)c4cccc(Cl)c4)cc32)c(C)c1C(=O)N1CCN(C)CC1,7.98
21,Cc1ccc(C(=O)Nc2ccc(S(=O)(=O)[O-])c3cc(S(=O)(=O)[O-])cc(S(=O)(=O)[O-])c23)cc1NC(=O)c1cccc(NC(=O)Nc2cccc(C(=O)Nc3cc(C(=O)Nc4ccc(S(=O)(=O)[O-])c5cc(S(=O)(=O)[O-])cc(S(=O)(=O)[O-])c45)ccc3C)c2)c1,-3.34
22,O=S(=O)(c1cccc2cnccc12)N1CCNCC1,0.47
23,CCN(CC)C(C)CN1c2ccccc2Sc2ccccc21 (stereo not drawn),63.9
24,CCOc1cc2ncc(C#N)c(Nc3ccc(OCc4ccccn4)c(Cl)c3)c2cc1NC(=O)/C=C/CN(C)C,0.53
25,CNCC[C@H](Oc1cccc2ccccc12)c1cccs1,92.6
26,Nc1c(CC(=O)[O-])cccc1C(=O)c1ccc(Br)cc1,0.95
27,C1CCC(N/C(=N/C23CC4CC(CC(C4)C2)C3)N2CCOCC2)CC1,-0.26
